The full data set covers some 7,900 targets. This sample favours those with a hit. About 0.6% of all pairs of compound and target were hits.
Experiments:
Assay in all cases: log2 fold change, soluble protein after heating vs DMSO (PISA); higher = thermal stabilisation; K562 cells, 10 uM, 30 min; active = over 0.2 and 3.5 SD of the protein, either way, in both replicates (recomputed)
[1] = compound: CN1CCN(CCOc2cc(OC3CCOCC3)c3c(Nc4c(Cl)ccc5c4OCO5)ncnc3c2)CC1 [saracatinib]
Method in brief: (§1)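 Thermal stability values are relative to control samples and come from duplicates. They are expressed as log2 fold changes. For measurement, K562 cells (2×10^6 cells/mL) received 10 μM compound for 30 min, and aliquots were heated for 3 min over 48°C-58°C, pooled, and extracted at 4°C in PBS with 0.5% NP-40. Soluble protein, the supernatant after 21,000xg for 90 min, was quantified by TMTpro 16plex LC-MS/MS with equalised channel sums.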

[2] = compound: CN1CCN(c2nc(C3=C(c4c[nH]c5ccccc45)C(=O)NC3=O)c3ccccc3n2)CC1 [sotrastaurin]
Method in brief: as §1

[3] = compound: CN1CC[C@H](c2c(O)cc(O)c3c(=O)cc(-c4ccccc4Cl)oc23)[C@H](O)C1 [alvocidib]
Method in brief: as §1

[4] = compound: CN1CCc2c(c3ccccc3n2Cc2ccc(C(=O)NO)cc2)C1 [Tubastatin A]
Method in brief: as §1

[5] = compound: CNC(=O)C1=CC=CC=C1NC2=NC(=NC=C2Cl)NC3=C(C=C(C=C3)N4CCOCC4)OC
Method in brief: as §1

[6] = compound: CNC(=O)c1ccc(Nc2ncc(C(F)(F)F)c(NCc3nccnc3N(C)S(C)(=O)=O)n2)cc1 [defactinib]
Method in brief: as §1

[7] = compound: CNCc1ccc(-c2[nH]c3cc(F)cc4c3c2CCNC4=O)cc1 [rucaparib]
Method in brief: as §1

[8] = compound: CNc1nc(-c2ccc3c(N)n[nH]c3c2)cc(N2C[C@@H](C(=O)NC3CCCCC3)CC[C@H]2C)n1
Method in brief: as §1

[9] = compound: COC(=O)N[C@@H](C)CNc1nccc(-c2cn(C(C)C)nc2-c2cc(Cl)cc(NS(C)(=O)=O)c2F)n1 [encorafenib]
Method in brief: as §1

[10] = compound: COC(=O)[C@H](CCSC)NC(=O)C1=C(C=C(C=C1)NC[C@H](CS)N)C2=CC=CC=C2
Method in brief: as §1

Measured: log2 fold change

RBM17 (UniProt Q96I25)
inactive: [1] 0.005 | [2] -0.039 | [3] -0.018 | [4] 0.065 | [5] -0.03 | [6] -0.174 | [7] 0.055 | [8] -0.025 | [9] 0.05 | [10] -0.044

RPA1 (UniProt P27694)
inactive: [1] -0.007 | [2] -0.016 | [3] -0.031 | [4] 0.039 | [5] 0.012 | [6] -0.076 | [7] 0.027 | [8] -0.01 | [9] 0.076 | [10] -0.021

RHOXF2 (UniProt Q9BQY4)
Chain of UniProt Q9BQY4 (Q9BQY4 whole entry, looked up): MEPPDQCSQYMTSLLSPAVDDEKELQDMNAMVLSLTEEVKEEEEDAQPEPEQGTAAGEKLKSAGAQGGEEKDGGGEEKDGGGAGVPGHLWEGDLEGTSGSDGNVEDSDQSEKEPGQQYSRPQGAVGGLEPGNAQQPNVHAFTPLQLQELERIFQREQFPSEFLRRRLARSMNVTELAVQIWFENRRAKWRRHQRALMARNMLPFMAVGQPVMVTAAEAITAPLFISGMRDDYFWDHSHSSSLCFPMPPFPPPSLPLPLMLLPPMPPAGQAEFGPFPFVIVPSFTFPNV
inactive: [1] 0.015 | [2] -0.002 | [3] 0.011 | [4] 0.042 | [5] -0.021 | [6] 0.008 | [7] 0.09 | [8] -0.074 | [9] -0.018 | [10] 0.066

SACM1L (UniProt Q9NTJ5)
inactive: [1] 0.004 | [2] 0.003 | [3] -0.098 | [4] -0.026 | [5] 0.042 | [6] -0.08 | [7] -0.062 | [8] 0.007 | [9] 0.034 | [10] -0.046

RPS3A (UniProt P61247)
inactive: [1] -0.034 | [2] 0.015 | [3] 0.171 | [4] 0.075 | [5] 0.105 | [6] 0.192 | [7] 0.101 | [8] 0.069 | [9] 0.047 | [10] -0.018

RPS15 (UniProt P62841)
inactive: [1] -0.02 | [2] 0.07 | [3] 0.325 | [4] 0.087 | [5] 0.04 | [6] 0.233 | [7] 0.226 | [8] 0.061 | [9] 0.028 | [10] 0.06

RNPEP (UniProt Q9H4A4)
Chain of UniProt Q9H4A4 (Q9H4A4 whole entry, looked up): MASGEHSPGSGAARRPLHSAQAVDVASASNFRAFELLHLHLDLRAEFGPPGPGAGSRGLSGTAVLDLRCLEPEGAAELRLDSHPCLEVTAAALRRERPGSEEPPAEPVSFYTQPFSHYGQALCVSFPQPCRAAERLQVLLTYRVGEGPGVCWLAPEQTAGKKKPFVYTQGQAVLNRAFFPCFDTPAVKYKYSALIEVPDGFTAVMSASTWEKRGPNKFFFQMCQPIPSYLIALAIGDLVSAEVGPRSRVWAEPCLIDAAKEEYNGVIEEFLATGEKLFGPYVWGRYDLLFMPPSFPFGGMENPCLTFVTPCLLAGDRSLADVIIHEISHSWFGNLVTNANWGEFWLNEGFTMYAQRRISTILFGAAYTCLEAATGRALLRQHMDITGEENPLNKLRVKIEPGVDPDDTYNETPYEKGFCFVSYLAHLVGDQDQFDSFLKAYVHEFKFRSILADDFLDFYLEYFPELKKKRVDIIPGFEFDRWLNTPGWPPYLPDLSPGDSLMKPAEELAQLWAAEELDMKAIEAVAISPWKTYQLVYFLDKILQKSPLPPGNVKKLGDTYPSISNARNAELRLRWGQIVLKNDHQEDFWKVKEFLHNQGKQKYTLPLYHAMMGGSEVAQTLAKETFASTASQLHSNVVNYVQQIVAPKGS
inactive: [1] -0.02 | [2] -0.038 | [3] -0.106 | [4] 0.064 | [5] 0.034 | [6] -0.036 | [7] -0.004 | [8] 0.04 | [9] -0.005 | [10] -0.041

SIDT2 isoform 2 (UniProt Q8NBJ9)
inactive: [1] 0.08 | [2] 0.024 | [3] 0.047 | [4] -0.083 | [5] 0.104 | [6] -0.064 | [7] -0.002 | [8] -0.088 | [9] -0.053 | [10] -0.176

SERPINA7 (UniProt P05543)
inactive: [1] 0.339 | [2] 0.395 | [3] 0.018 | [4] -0.169 | [5] 0.147 | [6] 0.056 | [7] -0.145 | [8] 0.061 | [9] -0.085 | [10] 0.078

RCC1 isoform 2 (UniProt P18754)
inactive: [1] -0.076 | [2] -0.049 | [3] -0.234 | [4] 0.164 | [5] -0.083 | [6] -0.224 | [7] -0.008 | [8] 0.146 | [9] 0.045 | [10] -0.07

SESN2 (UniProt P58004)
inactive: [1] -0.009 | [2] -0.222 | [3] -0.147 | [4] 0.131 | [5] 0.039 | [6] -0.229 | [7] 0.044 | [8] 0.09 | [9] 0.041 | [10] -0.121

ROCK1 (UniProt Q13464)
inactive: [1] -0.006 | [2] -0.056 | [3] -0.052 | [4] -0.009 | [5] -0.016 | [6] -0.023 | [7] 0.021 | [8] 0.122 | [9] 0.031 | [10] -0.015

RCOR1 (UniProt Q9UKL0)
inactive: [1] -0.011 | [2] -0.047 | [3] -0.066 | [4] 0.028 | [5] -0.017 | [6] -0.119 | [7] -0.005 | [8] 0.073 | [9] 0 | [10] -0.002

RBM8A (UniProt Q9Y5S9)
inactive: [1] 0.011 | [2] -0.002 | [3] 0.188 | [4] 0.045 | [5] -0.032 | [6] 0.075 | [7] -0.043 | [8] -0.006 | [9] 0.025 | [10] 0.012

RARS2 (UniProt Q5T160)
Chain of UniProt Q5T160 (Q5T160 whole entry, looked up): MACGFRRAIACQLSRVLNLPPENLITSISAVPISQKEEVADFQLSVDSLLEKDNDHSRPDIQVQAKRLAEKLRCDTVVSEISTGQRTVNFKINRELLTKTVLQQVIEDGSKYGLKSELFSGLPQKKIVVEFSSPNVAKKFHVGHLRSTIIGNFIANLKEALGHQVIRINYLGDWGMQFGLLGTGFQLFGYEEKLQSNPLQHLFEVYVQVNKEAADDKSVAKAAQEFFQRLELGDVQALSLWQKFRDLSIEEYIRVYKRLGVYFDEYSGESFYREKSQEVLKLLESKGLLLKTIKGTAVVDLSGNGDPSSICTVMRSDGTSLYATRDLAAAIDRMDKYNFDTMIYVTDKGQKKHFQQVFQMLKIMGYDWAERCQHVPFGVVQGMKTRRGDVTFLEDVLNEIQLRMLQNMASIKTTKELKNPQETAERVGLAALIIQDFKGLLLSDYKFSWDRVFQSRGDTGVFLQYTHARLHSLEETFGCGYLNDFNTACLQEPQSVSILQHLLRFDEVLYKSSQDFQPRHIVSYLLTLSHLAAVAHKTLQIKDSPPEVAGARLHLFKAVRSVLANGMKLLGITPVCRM
inactive: [1] 0.005 | [2] -0.101 | [3] -0.086 | [4] -0.056 | [5] -0.035 | [6] -0.064 | [7] 0.003 | [8] -0.042 | [9] 0.026 | [10] -0.003

SETMAR (UniProt Q53H47)
inactive: [1] -0.007 | [2] -0.132 | [3] -0.029 | [4] -0.402 | [5] 0.006 | [6] -0.026 | [7] -0.004 | [8] 0.005 | [9] 0.198 | [10] -0.084

REL (UniProt Q04864)
inactive: [1] -0.028 | [2] -0.049 | [3] -0.059 | [4] 0.008 | [5] 0.052 | [6] -0.12 | [7] 0.089 | [8] -0.013 | [9] -0.046 | [10] -0.016

RMC1 (UniProt Q96DM3)
inactive: [1] -0.002 | [2] -0.01 | [3] -0.105 | [4] 0.007 | [5] 0.014 | [6] -0.041 | [7] 0.029 | [8] 0.014 | [9] -0.013 | [10] -0.018

RALY (UniProt Q9UKM9)
Chain of UniProt Q9UKM9 (Q9UKM9 whole entry, looked up): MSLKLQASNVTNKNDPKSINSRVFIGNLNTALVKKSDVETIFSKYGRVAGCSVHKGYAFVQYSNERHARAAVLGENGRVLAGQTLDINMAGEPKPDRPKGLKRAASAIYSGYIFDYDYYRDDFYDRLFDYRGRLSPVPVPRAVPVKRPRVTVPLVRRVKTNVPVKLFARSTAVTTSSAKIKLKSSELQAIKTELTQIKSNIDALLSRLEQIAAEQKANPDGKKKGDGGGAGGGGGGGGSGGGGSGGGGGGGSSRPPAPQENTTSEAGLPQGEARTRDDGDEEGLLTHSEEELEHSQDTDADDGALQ
inactive: [1] -0.091 | [2] -0.031 | [3] 0.041 | [4] 0.226 | [5] -0.01 | [6] 0.089 | [7] 0.221 | [8] 0.066 | [9] 0.073 | [10] -0.021

RRP12 (UniProt Q5JTH9)
inactive: [1] -0.024 | [2] -0.118 | [3] 0.233 | [4] 0.125 | [5] -0.057 | [6] -0.006 | [7] 0.183 | [8] -0.005 | [9] 0.138 | [10] 0.076

SEC16A isoform 5 (UniProt O15027)
inactive: [1] -0.08 | [2] -0.049 | [3] 0.028 | [4] 0.052 | [5] -0.085 | [6] -0.016 | [7] 0.22 | [8] 0.09 | [9] 0.119 | [10] -0.018

RAB8B (UniProt Q92930)
inactive: [1] 0.084 | [2] -0.058 | [3] -0.098 | [4] -0.054 | [5] 0.006 | [6] -0.004 | [7] -0.014 | [8] 0.056 | [9] -0.062 | [10] -0.06

RAVER1 (UniProt E9PAU2)
inactive: [1] -0.086 | [2] -0.376 | [3] -0.624 | [4] 0.413 | [5] -0.069 | [6] -0.322 | [7] -0.186 | [8] -0.087 | [9] 0.105 | [10] -0.065

RDH11 (UniProt Q8TC12)
inactive: [1] -0.121 | [2] -0.019 | [3] -0.028 | [4] 0.003 | [5] 0.136 | [6] 0.001 | [7] 0.113 | [8] 0.019 | [9] 0.094 | [10] -0.086

RNF14 (UniProt Q9UBS8)
Chain of UniProt Q9UBS8 (Q9UBS8 whole entry, looked up): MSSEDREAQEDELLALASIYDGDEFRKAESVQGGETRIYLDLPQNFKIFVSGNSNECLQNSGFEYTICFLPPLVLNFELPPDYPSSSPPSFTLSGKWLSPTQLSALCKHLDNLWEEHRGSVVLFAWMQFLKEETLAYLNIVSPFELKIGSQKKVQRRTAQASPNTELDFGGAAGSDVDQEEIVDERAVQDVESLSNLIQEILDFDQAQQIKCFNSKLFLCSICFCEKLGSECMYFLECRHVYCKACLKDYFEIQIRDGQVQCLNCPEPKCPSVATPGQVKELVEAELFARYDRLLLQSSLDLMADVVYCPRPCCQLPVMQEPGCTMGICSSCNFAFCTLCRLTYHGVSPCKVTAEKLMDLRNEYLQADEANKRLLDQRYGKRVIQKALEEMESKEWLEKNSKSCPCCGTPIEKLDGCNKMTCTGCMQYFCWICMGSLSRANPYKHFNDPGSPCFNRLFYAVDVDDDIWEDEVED
inactive: [1] -0.02 | [2] -0.042 | [3] -0.112 | [4] -0.014 | [5] 0.007 | [6] -0.096 | [7] -0.015 | [8] -0.043 | [9] -0.027 | [10] 0.042

SEH1L isoform 1 (UniProt Q96EE3)
inactive: [1] 0.009 | [2] -0.022 | [3] 0.018 | [4] -0.015 | [5] -0.029 | [6] -0.012 | [7] -0.016 | [8] -0.053 | [9] 0.025 | [10] -0.007

RAPGEF4 (UniProt Q8WZA2)
inactive: [1] 0.045 | [2] -0.033 | [3] 0.04 | [4] 0.333 | [5] -0.114 | [6] -0.057 | [7] -0.063 | [8] 0.083 | [9] 0.059 | [10] -0.123

RIOK3 (UniProt O14730)
Chain of UniProt O14730 (O14730 whole entry, looked up): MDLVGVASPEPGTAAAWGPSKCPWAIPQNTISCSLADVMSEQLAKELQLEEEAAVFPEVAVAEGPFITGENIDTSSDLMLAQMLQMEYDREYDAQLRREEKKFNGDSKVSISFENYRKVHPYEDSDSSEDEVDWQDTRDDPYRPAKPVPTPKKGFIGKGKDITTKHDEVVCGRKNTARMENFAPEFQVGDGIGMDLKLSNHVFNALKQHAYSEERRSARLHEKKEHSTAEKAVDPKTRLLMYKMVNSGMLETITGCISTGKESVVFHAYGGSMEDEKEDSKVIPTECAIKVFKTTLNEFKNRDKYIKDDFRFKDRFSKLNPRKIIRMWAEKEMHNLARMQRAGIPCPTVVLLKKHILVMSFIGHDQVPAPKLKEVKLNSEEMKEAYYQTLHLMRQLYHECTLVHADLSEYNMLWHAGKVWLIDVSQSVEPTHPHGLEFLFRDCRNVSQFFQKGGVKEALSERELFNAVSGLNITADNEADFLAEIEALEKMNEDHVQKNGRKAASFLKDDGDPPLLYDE
inactive: [1] 0.029 | [2] -0.006 | [3] -0.002 | [4] 0.012 | [5] -0.029 | [6] -0.01 | [7] -0.132 | [8] -0.039 | [9] -0.02 | [10] -0.002

SENP6 (UniProt Q9GZR1)
Chain of UniProt Q9GZR1 (Q9GZR1 whole entry, looked up): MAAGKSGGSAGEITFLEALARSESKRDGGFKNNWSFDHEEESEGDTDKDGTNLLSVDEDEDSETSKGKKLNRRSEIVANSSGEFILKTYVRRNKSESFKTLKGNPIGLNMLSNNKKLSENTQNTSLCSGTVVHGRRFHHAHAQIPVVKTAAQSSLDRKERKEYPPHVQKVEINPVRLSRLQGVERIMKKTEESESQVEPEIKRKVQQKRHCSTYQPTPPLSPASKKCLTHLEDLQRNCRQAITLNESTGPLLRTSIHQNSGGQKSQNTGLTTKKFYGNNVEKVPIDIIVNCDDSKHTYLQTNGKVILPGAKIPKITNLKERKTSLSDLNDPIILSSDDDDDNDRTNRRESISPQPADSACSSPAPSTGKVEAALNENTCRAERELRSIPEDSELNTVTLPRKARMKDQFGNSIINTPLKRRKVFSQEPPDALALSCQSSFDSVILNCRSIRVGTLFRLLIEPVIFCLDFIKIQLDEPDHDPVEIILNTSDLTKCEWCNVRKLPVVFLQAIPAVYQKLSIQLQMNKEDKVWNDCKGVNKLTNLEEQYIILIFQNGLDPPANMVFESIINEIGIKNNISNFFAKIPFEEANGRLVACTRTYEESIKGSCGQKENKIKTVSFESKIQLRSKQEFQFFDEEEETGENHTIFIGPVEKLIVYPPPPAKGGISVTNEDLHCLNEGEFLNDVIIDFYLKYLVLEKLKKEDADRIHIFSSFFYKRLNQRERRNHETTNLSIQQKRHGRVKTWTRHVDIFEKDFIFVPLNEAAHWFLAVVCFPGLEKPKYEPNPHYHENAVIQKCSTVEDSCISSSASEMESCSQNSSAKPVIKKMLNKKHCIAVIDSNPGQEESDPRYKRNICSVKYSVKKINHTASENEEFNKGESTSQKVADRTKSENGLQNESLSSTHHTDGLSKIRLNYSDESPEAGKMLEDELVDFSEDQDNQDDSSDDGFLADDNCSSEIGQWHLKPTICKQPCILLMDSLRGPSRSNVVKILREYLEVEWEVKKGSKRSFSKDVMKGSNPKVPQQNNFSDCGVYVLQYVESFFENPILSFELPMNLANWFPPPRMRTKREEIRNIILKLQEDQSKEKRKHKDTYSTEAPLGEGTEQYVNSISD
inactive: [1] 0.028 | [2] -0.008 | [3] -0.062 | [4] 0.063 | [5] -0.018 | [6] -0.131 | [7] 0.003 | [8] -0.034 | [9] 0.016 | [10] 0

SAFB2 (UniProt Q14151)
Chain of UniProt Q14151 (Q14151 whole entry, looked up): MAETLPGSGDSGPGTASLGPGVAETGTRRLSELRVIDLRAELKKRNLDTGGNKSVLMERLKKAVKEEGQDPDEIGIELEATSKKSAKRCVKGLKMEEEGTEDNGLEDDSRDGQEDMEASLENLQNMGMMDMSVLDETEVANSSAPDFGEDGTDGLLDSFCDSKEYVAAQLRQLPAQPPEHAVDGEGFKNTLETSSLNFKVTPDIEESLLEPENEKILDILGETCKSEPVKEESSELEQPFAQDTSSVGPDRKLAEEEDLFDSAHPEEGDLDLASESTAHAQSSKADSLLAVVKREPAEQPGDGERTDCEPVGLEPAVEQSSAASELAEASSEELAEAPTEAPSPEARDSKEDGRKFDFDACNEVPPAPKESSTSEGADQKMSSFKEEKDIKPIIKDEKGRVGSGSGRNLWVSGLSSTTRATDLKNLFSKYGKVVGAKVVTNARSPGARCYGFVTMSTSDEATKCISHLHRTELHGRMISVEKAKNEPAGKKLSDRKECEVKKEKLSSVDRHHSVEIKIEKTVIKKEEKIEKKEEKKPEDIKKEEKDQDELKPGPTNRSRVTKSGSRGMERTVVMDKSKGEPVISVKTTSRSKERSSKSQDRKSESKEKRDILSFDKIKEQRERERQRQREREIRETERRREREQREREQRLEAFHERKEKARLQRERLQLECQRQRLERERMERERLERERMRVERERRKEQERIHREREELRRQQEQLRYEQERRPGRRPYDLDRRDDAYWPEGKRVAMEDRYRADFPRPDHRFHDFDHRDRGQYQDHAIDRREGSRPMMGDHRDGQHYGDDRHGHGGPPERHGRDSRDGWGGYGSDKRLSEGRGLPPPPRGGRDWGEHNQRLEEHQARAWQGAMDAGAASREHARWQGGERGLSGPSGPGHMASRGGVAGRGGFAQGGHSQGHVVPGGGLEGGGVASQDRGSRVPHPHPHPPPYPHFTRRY
inactive: [1] -0.055 | [2] -0.028 | [3] 0.149 | [4] -0.048 | [5] -0.022 | [6] 0.144 | [7] 0.1 | [8] -0.067 | [9] 0.029 | [10] -0.005
